Test results: the supplement of paper PMC4466140

These binders were tested against CaNbp2 (assay: SPOT peptide array binding signal intensity (averaged, normalized) (arbitrary units (background-subtracted, floor 0; scale differs between SH3 domains)); higher = stronger binding of the SH3 domain to the peptide).
In short: (§1)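 GST-fused SH3 domains, from four yeast species, were produced in E. coli BL21(DE3) and captured on glutathione Sepharose. Membranes of cellulose carrying synthetic 15-mer peptides, in which cysteines had been replaced by serines, were exposed to each domain at 10 μg/ml overnight at 4°C in TBS-based blocking buffer. After anti-GST antibody, an HRP anti-mouse secondary and luminol, spots were imaged and quantified using Genespotter. Binding signal is normalized and background-subtracted spot intensity, averaged over replicates, in arbitrary units that differ between domains.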

Binder	SPOT peptide array binding signal intensity
SSAAPPPPPRRATPE	1

What follows are binders tested against CaRvs167 in the same assay as above.
In short: as §1

Binder	SPOT peptide array binding signal intensity
SSAAPPPPPRRATPE	349

What follows are binders tested against CaRvs167-3 in the same assay as above.
In short: as §1

Binder	SPOT peptide array binding signal intensity
SSAAPPPPPRRATPE	0.5

What follows are binders tested against CaSho1 in the same assay as above.
In short: as §1

Binder	SPOT peptide array binding signal intensity
SSAAPPPPPRRATPE	≤ 0

These binders were tested against CaSla1-D1-D2 in the same assay as above.
In short: as §1

Binder	SPOT peptide array binding signal intensity
SSAAPPPPPRRATPE	1870

Each binder was assayed against CaSla1-D3 in the same assay as above.
In short: as §1

Binder	SPOT peptide array binding signal intensity
SSAAPPPPPRRATPE	0.25

These binders were tested against ScAbp1 in the same assay as above.
In short: as §1

Binder	SPOT peptide array binding signal intensity
SSAAPPPPPRRATPE	3

Each binder was assayed against ScBbc1 in the same assay as above.
In short: as §1

Binder	SPOT peptide array binding signal intensity
SSAAPPPPPRRATPE	0.5

These binders were tested against ScBem1-D1 in the same assay as above.
In short: as §1

Binder	SPOT peptide array binding signal intensity
SSAAPPPPPRRATPE	≤ 0

These binders were tested against ScBzz1-D1 in the same assay as above.
In short: as §1

Binder	SPOT peptide array binding signal intensity
SSAAPPPPPRRATPE	24

Each binder was assayed against ScBzz1-D2 in the same assay as above.
In short: as §1

Binder	SPOT peptide array binding signal intensity
SSAAPPPPPRRATPE	5

These binders were tested against ScCyk3 in the same assay as above.
In short: as §1

Binder	SPOT peptide array binding signal intensity
SSAAPPPPPRRATPE	1

These binders were tested against ScFus1 in the same assay as above.
In short: as §1

Binder	SPOT peptide array binding signal intensity
SSAAPPPPPRRATPE	≤ 0

The binders below were run against ScHof1 in the same assay as above.
In short: as §1

Binder	SPOT peptide array binding signal intensity
SSAAPPPPPRRATPE	7

The binders below were run against ScHse1 in the same assay as above.
In short: as §1

Binder	SPOT peptide array binding signal intensity
SSAAPPPPPRRATPE	≤ 0

These binders were tested against ScLsb1 in the same assay as above.
In short: as §1

Binder	SPOT peptide array binding signal intensity
SSAAPPPPPRRATPE	315

What follows are binders tested against ScLsb2 in the same assay as above.
In short: as §1

Binder	SPOT peptide array binding signal intensity
SSAAPPPPPRRATPE	49.5

The binders below were run against ScLsb3 in the same assay as above.
In short: as §1

Binder	SPOT peptide array binding signal intensity
SSAAPPPPPRRATPE	3110

These binders were tested against ScLsb4 in the same assay as above.
In short: as §1

Binder	SPOT peptide array binding signal intensity
SSAAPPPPPRRATPE	711

What follows are binders tested against ScMyo3 in the same assay as above.
In short: as §1

Binder	SPOT peptide array binding signal intensity
SSAAPPPPPRRATPE	124

What follows are binders tested against ScMyo5 in the same assay as above.
In short: as §1

Binder	SPOT peptide array binding signal intensity
SSAAPPPPPRRATPE	83.8

What follows are binders tested against ScNbp2 in the same assay as above.
In short: as §1

Binder	SPOT peptide array binding signal intensity
SSAAPPPPPRRATPE	36

Each binder was assayed against ScPex13 in the same assay as above.
In short: as §1

Binder	SPOT peptide array binding signal intensity
SSAAPPPPPRRATPE	300

Each binder was assayed against ScRvs167 in the same assay as above.
In short: as §1

Binder	SPOT peptide array binding signal intensity
SSAAPPPPPRRATPE	1890

The binders below were run against ScSho1 in the same assay as above.
In short: as §1

Binder	SPOT peptide array binding signal intensity
SSAAPPPPPRRATPE	3

Each binder was assayed against ScSla1-D1-D2 in the same assay as above.
In short: as §1

Binder	SPOT peptide array binding signal intensity
SSAAPPPPPRRATPE	1390

Each binder was assayed against ScSla1-D3 in the same assay as above.
In short: as §1

Binder	SPOT peptide array binding signal intensity
SSAAPPPPPRRATPE	≤ 0

What follows are binders tested against SpAbp1-D1 in the same assay as above.
In short: as §1

Binder	SPOT peptide array binding signal intensity
SSAAPPPPPRRATPE	160

What follows are binders tested against SpBbc1 in the same assay as above.
In short: as §1

Binder	SPOT peptide array binding signal intensity
SSAAPPPPPRRATPE	≤ 0

Each binder was assayed against SpBzz1-D1 in the same assay as above.
In short: as §1

Binder	SPOT peptide array binding signal intensity
SSAAPPPPPRRATPE	757

Each binder was assayed against SpBzz1-D2 in the same assay as above.
In short: as §1

Binder	SPOT peptide array binding signal intensity
SSAAPPPPPRRATPE	142

Each binder was assayed against SpCyk3 in the same assay as above.
In short: as §1

Binder	SPOT peptide array binding signal intensity
SSAAPPPPPRRATPE	2.5

What follows are binders tested against SpHof1 in the same assay as above.
In short: as §1

Binder	SPOT peptide array binding signal intensity
SSAAPPPPPRRATPE	10.2

The binders below were run against SpHof1-2 in the same assay as above.
In short: as §1

Binder	SPOT peptide array binding signal intensity
SSAAPPPPPRRATPE	33.5

These binders were tested against SpHof1-3 in the same assay as above.
In short: as §1

Binder	SPOT peptide array binding signal intensity
SSAAPPPPPRRATPE	366

The binders below were run against SpHse1 in the same assay as above.
In short: as §1

Binder	SPOT peptide array binding signal intensity
SSAAPPPPPRRATPE	10.5

These binders were tested against SpLsb1 in the same assay as above.
In short: as §1

Binder	SPOT peptide array binding signal intensity
SSAAPPPPPRRATPE	101

What follows are binders tested against SpLsb4 in the same assay as above.
In short: as §1

Binder	SPOT peptide array binding signal intensity
SSAAPPPPPRRATPE	2800

What follows are binders tested against SpMyo1 in the same assay as above.
In short: as §1

Binder	SPOT peptide array binding signal intensity
SSAAPPPPPRRATPE	876

Each binder was assayed against SpNbp2 in the same assay as above.
In short: as §1

Binder	SPOT peptide array binding signal intensity
SSAAPPPPPRRATPE	≤ 0

The binders below were run against SpPex13 in the same assay as above.
In short: as §1

Binder	SPOT peptide array binding signal intensity
SSAAPPPPPRRATPE	≤ 0

These binders were tested against SpRvs167 in the same assay as above.
In short: as §1

Binder	SPOT peptide array binding signal intensity
SSAAPPPPPRRATPE	1860

What follows are binders tested against SpSla1-D1-D2 in the same assay as above.
In short: as §1

Binder	SPOT peptide array binding signal intensity
SSAAPPPPPRRATPE	62

The binders below were run against SpSla1-D3 in the same assay as above.
In short: as §1

Binder	SPOT peptide array binding signal intensity
SSAAPPPPPRRATPE	0.5
